# Compound activity (PubChem BioAssay)
# BAZ2B block: qHTS Assay for Inhibitors of BAZ2B. Bromodomain adjacent to zinc finger domain protein 2B (Homo sapiens), Q9UIF8. AlphaScreen BAZ2B-H3K14Ac peptide displacement. Potency, µM (doses to about 114 µM), inactives show at the top dose activity change, negative = inhibition, actives largely listed as inhibitors. 360,000 compounds, 4.4% hits. AID 504333, 2011; also: % is scaled to controls: 0 for no effect and ±100 for the full control effect; nearly all actives have a fitted effect of over 60% in size
#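 BAZ2B 50 nM plus b-H3(5-23)K14Ac 50 nM, PBS pH 7.4/0.01% Tween-20, 30 min RT; compound added (max 110 uM), 30 min RT; streptavidin donor/Ni-chelate acceptor beads 10 ug/mL final, 20 min dark; AlphaScreen read.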
# L3MBTL1 inh: qHTS Assay for the Inhibitors of L3MBTL1 | Lethal(3)malignant brain tumor-like protein 1 (Homo sapiens), Q9Y468 | AlphaScreen L3MBTL1–H3K9me1 peptide binding | Potency, µM (titrated, usually from 57.1 µM), for inactives: top-dose activity, negative = inhibition, usual class: inhibitors | 230,000 compounds, 0.66% hits; also: % is scaled to controls: 0 for no effect and ±100 for the full control effect; nearly all actives have a fitted effect of over 60% in size
#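 L3MBTL1 (50 nM) pre-complexed 30 min with biotinylated H3(1-15)K9me1 peptide (75 nM), then compounds added for 30 min at room temperature; AlphaScreen streptavidin donor/nickel chelate acceptor beads (10 ug/mL final) read after 30 min dark incubation.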
# HP1b chromo inh: HTS for Inhibitors of HP1-beta Chromodomain Interactions with Methylated Histone Tails; Chromobox protein homolog 1 (Homo sapiens), P83916; AlphaScreen HP1-beta / biotin-H3K9me3 peptide binding; AID 540317, 2011; 390,000 compounds, 0.56% hits; Potency, µM (highest dose often 114 µM), for inactives: top-dose activity change, negative = inhibition, actives largely listed as inhibitors; also: nearly all actives have a fitted effect of over 70% in size
# Target sequence (P83916 whole entry, looked up): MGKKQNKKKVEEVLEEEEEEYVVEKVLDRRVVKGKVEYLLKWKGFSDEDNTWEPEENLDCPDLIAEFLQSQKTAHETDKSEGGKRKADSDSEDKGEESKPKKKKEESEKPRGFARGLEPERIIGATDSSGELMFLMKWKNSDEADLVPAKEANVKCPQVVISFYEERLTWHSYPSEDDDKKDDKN
#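 Compound inhibition of the preformed complex between 50 nM HP1-beta and 50 nM biotinylated H3K9me3 peptide was read by AlphaScreen. Buffer was PBS pH 7.4 with 0.01% Tween-20. Incubations ran 30 min at room temperature, with 10 ug/mL donor/acceptor beads.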
# JMJD2A Tudor: qHTS Assay for Inhibitors of JMJD2A-Tudor Domain. Potency, µM (highest dose often 114 µM), without a hit: at the highest dose activity change, negative = inhibition, actives largely listed as inhibitors. AID 504339, 2011. Lysine-specific demethylase 4A (Homo sapiens), O75164. 390,000 compounds, 4.4% hits. AlphaScreen JMJD2A-Tudor / H3K4me3 peptide binding; also: % is scaled to controls: 0 for no effect and ±100 for the full control effect; nearly all actives have a fitted effect of over 50% in size
# Sfp inh: qHTS Assay for Inhibitors of Bacillus subtilis Sfp phosphopantetheinyl transferase (PPTase). AID 1490, 2009. Potency, µM, for inactives: largest response in the series, negative = inhibition, hits mostly inhibitors. 4'-phosphopantetheinyl transferase ffp (Bacillus subtilis), Q9F4F7. 310,000 compounds, 3.5% hits. Biochemical Sfp PPTase activity, qHTS;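 also: the enzyme is Sfp with the accession as filed and its product quenches rhodamine fluorescence; 0% = enzyme reaction without inhibitor and -100% = no enzyme wells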
#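 Fluorescence-quenching assay: 15 nM Sfp-PPTase preincubated 15 min at room temperature with compound, then 5 uM rhodamine-CoA and 12.5 uM BHQ-2-labelled YbbR peptide added. Fluorescence (ex 525/em 598 nm) read at start and after 30 min; difference gives rate.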
# G9a inh: qHTS Assay for Inhibitors of Histone Lysine Methyltransferase G9a | Histone-lysine N-methyltransferase EHMT2 (Homo sapiens), Q96KQ7 | G9a H3K9 monomethylation, AlphaScreen, 2 h | Potency, µM (doses to about 102 µM), for the others: top-dose activity, negative = inhibition, usual class: inhibitors | 350,000 compounds, 8.8% hits | AID 504332, 2011; also: % is scaled to controls: 0 for no effect and ±100 for the full control effect; nearly all actives have a fitted effect of over 75% in size
# Target sequence (Q96KQ7 913-1193 limits assumed): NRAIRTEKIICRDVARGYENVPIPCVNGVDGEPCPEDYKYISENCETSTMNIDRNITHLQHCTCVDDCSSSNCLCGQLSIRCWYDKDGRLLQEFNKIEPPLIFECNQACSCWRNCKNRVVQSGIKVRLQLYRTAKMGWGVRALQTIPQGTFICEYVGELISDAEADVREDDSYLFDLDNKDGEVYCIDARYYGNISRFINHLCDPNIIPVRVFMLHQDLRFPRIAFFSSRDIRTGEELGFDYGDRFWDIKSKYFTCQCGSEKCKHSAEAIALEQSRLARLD
#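 G9a (20 nM) was preincubated 15 min with compound, then reacted 2 h at room temperature with 500 nM biotin-H3K9 peptide and 20 µM SAM. Monomethyl-H3K9 detected by AlphaScreen using anti-H3K9me1 antibody.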
# An asterisk follows results filed as active; ? = inconclusive; / = not tested or not shown; [ ] = another dose, or the depositor's remark. An excerpt weighted towards active compounds, which were near 12% of everything screened. Calls follow the shape of the dose curve; as a rule, active = well fitted curve in the direction sought with a large enough effect; inconclusive = small, poorly fitted or top-dose-only effect, or another doubt; inactive = no such curve, though single readings can be large; an effect the other way counts as inactive or inconclusive. Potency is read from the fitted curve at half-maximal effect.
SMILES,BAZ2B block,L3MBTL1 inh,HP1b chromo inh,JMJD2A Tudor,Sfp inh,G9a inh
CCCCC1=CC2=C(OC(C)=O)C(=O)C(C)(OC(=O)CC)C(=O)C2=CO1 (stereo unspecified),/,/,/,/,-18%,/
CC1=C(C#N)c2nc(N)c(C#N)c(C)c2/C1=C\c1ccc(OCC(=O)O)c(Cl)c1,50µM*,?,?,20µM*,?,22µM*
O=C1CN(S(=O)(=O)c2c(F)cccc2F)CCN1S(=O)(=O)c1ccc2c(c1)OCCO2,/,/,/,-5%,/,/
O=C(Nc1ccc2c(c1)nc1n2CCN(Cc2ccccc2)C1)NC1CCCCC1,-3%,/,22%,-23%,-1%,22µM*
Oc1cccc(C=Nc2cccc3ccccc23)c1O,45µM*,?,?,14µM*,13µM*,/
COc1ccccc1NC(=O)C(C)OC(=O)C1CCC(C(C)(C)C)CC1 (stereo unspecified),45%,29%,91%,36%,/,65%
CCOC(=O)c1c(C)[nH]c(C)c1S(=O)(=O)NCC(=O)N1CCN(c2ccccc2OC)CC1,-27%,/,31%,-6%,/,-1%[59 µM]
CCOC(=O)C(C)Sc1nc2c(c(-c3cccs3)c1C#N)CCC2 (stereo unspecified),61%,72%,182%,122%,50µM*,64%[59 µM]
COc1ccc(C(=O)OCC(=O)NCCc2ccc(F)cc2)cc1S(=O)(=O)N1CCOCC1,/,0%,45%,2%,/,/
O=C(Cc1ccccc1Cl)Nc1ccc(S(=O)(=O)Nc2nccs2)cc1,-22%,/,32%,-19%,8%,-1%
Cc1cccc(NC(=O)c2ccc3c(c2)C(=O)N(c2ccccc2C)C3=O)n1,-29%,0%,5%,-28%,/,?
O=C(O)CCCN1C(=O)/C(=C\C(Cl)=C\c2ccccc2)SC1=S,50µM*,/,?,50µM*,-28%,14µM*
CCC(C)(C)C1CCC(=NNS(=O)(=O)c2ccc(C)c([N+](=O)[O-])c2)CC1 (stereo unspecified),-29%,12%,39%,2%[57.1 µM],3%,13µM*
COCCCNCC(O)COc1ccccc1F (stereo unspecified),11%,/,?,1.3µM*,?,60%
CCOc1ccc(N2CC(C(=O)Nc3ccc(S(=O)(=O)N4CCCC4)cc3)CC2=O)cc1 (stereo unspecified),-2%,/,18%,-5%,-29%,35µM*
NS(=O)(=O)c1ccc(N=Nc2ccc(=O)[nH]c2O)cc1,45µM*,?,50µM*,35µM*,?,-31%[2.33 µM]
O=C(Cc1ccccc1)NNC(=S)NC(=O)c1cccnc1,5%,-1%,18%,25µM*,?,10µM*
CCCCNC(=O)c1ccccc1C(=O)NCCCC,4%,11%,?,14µM*,21%,6%[59 µM]
CC(=O)Nc1ccc2c(c1)nc(CN1CCCC1)n2C,-5%,/,34%,-1%,-13%,18µM*
O=S(=O)(Nc1ccc(-c2ccc3nncn3n2)cc1)c1cc(F)ccc1F,-2%,9%,28%,-19%,/,-11%
O=C(CN1C2CCC1CC(NC(=O)NC1CCCCC1)C2)NC1CC1 (stereo unspecified),9%,4%,20%,-19%,10%,71µM*
CC(C)(C)c1ccc(OCCC(=O)OCC(=O)Nc2ccc(N3CCOCC3)cc2)cc1,9%,0%,29%,-11%,/,45µM*
CCOC(=O)c1cc(-c2ccc(C)o2)nn1CCC#N,-39%,-3%,6%,-14%,-21%,13µM*
